Measured values from PubChem BioAssay.

Experiments:
[1] = tested on: Human papillomavirus type 1a protein E7 (residues 44-93); assay: small molecules binding HPV E7 44-93 – biochemical, small-molecule microarray, residues 44-93, 635 nm fluorescence, primary screen (AID 1108); settings: fluorescence 635 nm, higher = more signal;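 note: E7 fragment applied at 1 µg/mL in TBST for 1 h at 4 C; score combines spot fluorescence with its signal to noise ratio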
[2] = hepatitis C replication reporter changes, two-sided – Huh7 cells, luciferase reporter, HCV replication inhibitor project, primary screen (AID 1109); settings: Huh7 HCV replicon luciferase reporter, 48 h; higher = more signal;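 note: huh7 hepatoma cells harbouring a luciferase neomycin HCV replicon reporter; luciferase luminescence as measure of HCV replicon replication; test concentration not given here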
[3] = biological target: Left-right determination factor 2 (Homo sapiens) (UniProt O00292); assay: small molecules binding LEFTY2 protein – biochemical, small-molecule microarray, 635 nm fluorescence scan, primary screen (AID 1110); settings: higher = more signal
Sequence of Left-right determination factor 2 (Homo sapiens) (O00292 whole entry, looked up): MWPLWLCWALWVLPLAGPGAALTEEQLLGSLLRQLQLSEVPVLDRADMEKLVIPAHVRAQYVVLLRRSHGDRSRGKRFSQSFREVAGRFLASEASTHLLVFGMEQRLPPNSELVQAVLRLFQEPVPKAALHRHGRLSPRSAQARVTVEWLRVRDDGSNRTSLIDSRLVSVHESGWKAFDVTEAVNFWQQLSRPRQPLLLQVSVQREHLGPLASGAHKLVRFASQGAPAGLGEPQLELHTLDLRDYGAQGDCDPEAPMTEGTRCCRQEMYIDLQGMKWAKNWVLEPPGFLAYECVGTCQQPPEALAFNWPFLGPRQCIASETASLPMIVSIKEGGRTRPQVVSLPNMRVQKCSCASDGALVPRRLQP

[4] = biological target: Calmodulin-1 (Homo sapiens) (UniProt P0DP23); assay: small molecules binding calmodulin-1 with EGTA – biochemical, small-molecule microarray, Cy5-labelled CALM1, profiling panel (AID 1111); settings: Cy5-CALM1 binding fluorescence, higher = more signal;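 note: labelled calmodulin applied in Tris saline Tween buffer holding calcium plus EGTA and DTT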
[5] = biological target: Calmodulin-1 (Homo sapiens) (UniProt P0DP23); assay: small molecules binding Ca-loaded calmodulin-1 – biochemical, small-molecule microarray, Cy5-labelled CALM1, plus calcium, artefact control for SMM control-protein annotation, profiling panel (AID 1112); settings: Cy5-CALM1 binding fluorescence, higher = more signal;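 note: score merges spot fluorescence with signal to noise from triplicate slides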
[6] = probe aWnt5a binding to arrayed compounds – biochemical, biotinylated probe, 635/667 nm fluorescence, primary screen (AID 1113); settings: small-molecule microarray, higher = more signal;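 note: score merges 667 nm fluorescence intensity with signal-to-noise per printed feature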
[7] = probe aShh binding to arrayed compounds – biochemical, biotinylated probe, 635/667 nm fluorescence, primary screen (AID 1114); settings: small-molecule microarray, higher = more signal;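 note: probe is biotin-labelled aShh protein from a stem cell growth factor screen; measures binding of labelled protein to compounds printed on the slide; score merges feature fluorescence at 667 nm with signal-to-noise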
[8] = probe aNog binding to arrayed compounds – biochemical, biotinylated probe, 635/667 nm fluorescence, primary screen (AID 1115); settings: small-molecule microarray, higher = more signal;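 note: probe is biotinylated aNog protein used at 0.15 µg/mL for 1 h at 4 C; z-score combines 667 nm fluorescence of each spot with its signal to noise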
[9] = biological target: Torsin-1A-interacting protein 1 (Homo sapiens) (UniProt Q5JTV8); assay: compound microarray binding of lysate hLAP1 – cell lysate, small-molecule microarray, COS7 lysate, 635/667 nm fluorescence, primary screen (AID 1116); settings: 635 nm fluorescence, higher = more signal
Sequence of Torsin-1A-interacting protein 1 (Homo sapiens) (Q5JTV8 whole entry, looked up): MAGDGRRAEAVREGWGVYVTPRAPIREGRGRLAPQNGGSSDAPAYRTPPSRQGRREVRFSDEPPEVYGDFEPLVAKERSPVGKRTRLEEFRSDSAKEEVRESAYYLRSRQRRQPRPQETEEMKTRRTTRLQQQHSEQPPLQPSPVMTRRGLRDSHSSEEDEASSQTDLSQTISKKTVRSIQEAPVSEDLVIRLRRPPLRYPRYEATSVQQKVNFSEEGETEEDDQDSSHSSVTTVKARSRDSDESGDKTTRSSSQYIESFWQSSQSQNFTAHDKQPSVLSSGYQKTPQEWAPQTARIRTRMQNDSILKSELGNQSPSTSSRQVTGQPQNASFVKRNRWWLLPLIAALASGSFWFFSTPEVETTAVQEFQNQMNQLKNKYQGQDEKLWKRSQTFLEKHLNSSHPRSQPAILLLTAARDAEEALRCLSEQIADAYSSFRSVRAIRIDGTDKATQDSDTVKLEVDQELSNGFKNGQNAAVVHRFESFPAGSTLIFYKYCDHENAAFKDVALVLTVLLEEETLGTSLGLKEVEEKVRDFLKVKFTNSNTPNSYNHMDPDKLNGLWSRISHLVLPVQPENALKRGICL

[10] = biological target: Alpha-bungarotoxin (Bungarus multicinctus) (UniProt P60615); assay: compounds binding labelled alpha-BTX control protein – biochemical, small-molecule microarray, Alexa647 label, 635/667 nm fluorescence, artefact control for SMM control protein annotation, profiling panel (AID 1117); settings: alpha-BTX-A647 binding fluorescence, higher = more signal
Sequence of Alpha-bungarotoxin (Bungarus multicinctus) (P60615 whole entry, looked up): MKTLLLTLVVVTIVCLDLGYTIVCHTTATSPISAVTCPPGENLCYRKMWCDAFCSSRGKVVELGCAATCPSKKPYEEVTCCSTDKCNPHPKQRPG

SMILES | composite z-score [1] | z-score [2] | composite z-score [3] | composite z-score [4] | composite z-score [5] | composite z-score [6] | composite z-score [7] | composite z-score [8] | composite z-score [9] | composite z-score [10]
COCCOC(=O)N1C(=O)[C@@]2(c3cc(C#CC4(O)CCCCCC4)ccc31)[C@H](c1ccccc1OCCO)N1[C@H](c3ccccc3)[C@H](c3ccccc3)OC(=O)[C@H]1[C@@H]2C(=O)N1CCc2cc(OC)c(OC)cc2C1 | 1.43 | -2.42 | 0.21 | 1.26 | 0.57 | -0.0704 | -0.0289 | 0.268 | 1.24 | 1.97
CC=CC(O)C1C=CC2C(=O)N(C)C(=O)C2N1N(c1ccccc1)c1ccccc1 (stereo not given) | -1.28 | -0.332 | 0.36 | -0.54 | -1.3 | -0.104 | -0.0769 | -0.0281 | 1.13 | 0.721
COc1ccccc1CN1C(=O)c2ccccc2[C@@H](C(=O)NCc2ccccc2)[C@@H]1c1ccc(CO)cc1 | 0.841 | -1.01 | 0.0458 | -0.473 | -0.181 | -0.124 | -0.374 | -0.416 | 0.404 | 1.78
CO[C@H]1O[C@H](CO)[C@@H](OC(=O)Nc2ccc(Oc3ccccc3)cc2)[C@H](OC(=O)Nc2ccc3c(c2)OCO3)[C@@H]1OC(=O)Nc1ccc2c(c1)OCO2 | 0.794 | 0.166 | 0.627 | 1.15 | -0.23 | 0.0374 | 0.246 | 0.565 | 1.37 | 1.26
COCCOC(=O)N1C(=O)[C@@]2(c3cc(C#CC4=CCCCC4)ccc31)[C@H](c1ccc(OCCO)cc1)N1[C@H](c3ccccc3)[C@H](c3ccccc3)OC(=O)[C@H]1[C@@H]2C(=O)N1CCc2cc(OC)c(OC)cc2C1 | 1.24 | -0.829 | 1 | 0.933 | 0.43 | 0.139 | 0.0611 | 0.121 | 1.71 | 0.595
CC(C)(C)OC(=O)CC[C@]1(C(=O)NCCN2CCOCC2)COC(c2ccc(OCCCO)cc2)=N1 | 1.42 | -0.464 | 0.051 | 0.762 | -0.23 | 0.0559 | -0.0066 | 0.951 | 1.27 | 0.791
COc1ccc(NN2C(C(O)c3ccc(N(C)C)cc3)C=CC3C(=O)N(C4CCCCC4)C(=O)C32)cc1 (stereo not given) | 1.42 | -0.581 | -0.146 | 1.21 | 0.651 | 0.351 | -0.0248 | 0.42 | 1.22 | 1.72
CCCCN1CC=CC23O[C@@H]4C=CCCOC(=O)C4[C@H]2C(=O)N(CCCCCO)[C@@H]3C1=O (stereo not given in full) | -0.977 | -0.698 | -0.646 | -0.107 | -0.589 | -0.208 | -0.138 | -0.033 | -0.865 | 0.0086
CC(C)C(=C=CC[C@H](O)c1ccc(CO)o1)CCO | 1.21 | -1.12 | -0.0171 | -0.26 | -0.649 | -0.15 | -0.0793 | -0.0827 | 0.843 | 0.963
CC(C)[Si](C#C[Si](C(C)C)(C(C)C)C(C)C)(O[C@H](C)c1cn(Cc2ccccc2)nn1)C(C)C | 1.2 | 0.16 | 0.409 | 0.634 | 0.142 | -0.0893 | -0.221 | -0.33 | 0.182 | 0.717
COC(=O)[C@@]1(Cc2ccccc2)[C@H]2c3cc(C(=O)N(C)C)n(Cc4ccc(OC)c(OC)c4)c3C[C@H]2CN1C(=O)c1ccccc1 | 1.46 | -2.35 | -0.394 | 1.71 | 0.873 | 0.229 | 0.187 | 2.35 | 1.1 | 1.07
CC1CC/C=C\[C@H]2OC34C=CCN(Cc5ccccc5)C(=O)[C@H]3N(C(C)CO)C(=O)[C@@H]4C2C(=O)O1 (stereo not given in full) | -1.75 | -0.514 | 0.267 | -0.756 | -0.857 | -0.148 | 0.0952 | -0.193 | -0.457 | -0.463
CC(C)CNC(=O)[C@@]1(Cc2ccccc2I)c2ccccc2C(=O)N(Cc2ccccc2C(F)(F)F)[C@H]1c1ccc(CO)cc1 | 0.476 | -0.908 | -1.3 | -0.512 | -0.157 | -0.176 | 1.98 | 0.978 | 0.146 | -0.124
CC(C)CCC[C@@H](C)[C@H]1CC[C@@]2(C)C3=C(CC[C@]12C)[C@@]1(C)CC[C@H](OC(=O)c2ccc(C(F)(F)F)nc2)C(C)(C)C1CC3 (stereo not given in full) | 0.592 | 0.336 | 0.31 | -0.0347 | -0.337 | -0.162 | 0.0141 | -0.68 | 0.69 | 0.328
O=C1NC(=O)C2C1C=CC(C(O)C=Cc1ccc([N+](=O)[O-])cc1)N2Nc1ccc(Cl)cc1Cl (stereo not given) | 0.0788 | 0.498 | 0.0391 | 2.14 | 0.713 | -0.031 | 0.317 | 0.0884 | 1.52 | 1.49
COC(=O)[C@]1(Cc2ccccc2)N=C(c2ccc(OCCCO)cc2)O[C@@H]1c1ccccc1N=[N+]=[N-] | 1.33 | -3.25 | 0.123 | 0.39 | 0.245 | -0.0236 | -0.0709 | -0.595 | -0.279 | 0.0359
O=C1NC(=O)C2C1C=CC(C(O)c1ccc(I)cc1)N2Nc1ccc(Cl)cc1Cl (stereo not given) | 1.36 | -0.644 | -0.562 | 1.84 | 0.99 | -0.0236 | -0.0056 | 1.66 | 1.05 | 1.1

SMILES | composite z-score [1] | z-score [2] | composite z-score [3] | composite z-score [4] | composite z-score [5] | composite z-score [6] | composite z-score [7] | composite z-score [8] | composite z-score [9] | composite z-score [10]
Cc1ccc(C2C3C(=O)CC4C(=O)N(c5ccccc5)C(=O)C4C3CN2S(=O)(=O)c2ccc(C)cc2)cc1 (stereo not given) | 0.808 | -0.418 | 0.0699 | 1.33 | 0.531 | 0.374 | 0.343 | -0.308 | 1.66 | 0.644
C=CCN(Cc1ccccc1)C(=O)C(c1cccs1)N(C(=O)/C=C\C(=O)O)c1ccc(CCOCCO)cc1 (stereo not given) | -0.774 | 0.386 | -2.57 | -0.722 | 0.665 | -0.191 | -0.138 | -0.242 | -0.678 | -1.84
[N-]=[N+]=NCc1ccccc1[C@@H]1OC(c2ccc(OCCCO)cc2)=N[C@]1(CCS(=O)(=O)c1ccccc1)C(N)=O | 1.5 | 1.35 | 0.767 | 0.731 | 0.242 | 0.164 | 0.5 | 0.769 | 1.81 | 2.19
COc1cc2c(cc1O)C(c1cccs1)N(Cc1cccc(OC(F)(F)F)c1)CC2 (stereo not given) | 1.14 | -1.75 | 0.0446 | 0.0759 | -0.194 | -0.0545 | -0.0709 | 0.0953 | 0.0117 | 0.422
Cc1ccc(S(=O)(=O)N2C[C@@H](C(=O)O)[C@H](Sc3ccccc3)C[C@H]2c2ccccc2)cc1 | 1.14 | -0.697 | 0.0026 | 1.61 | -0.127 | 0.0775 | 0.0684 | 1.45 | 1.97 | 0.729
O=C1O[C@@H](c2ccccc2)[C@@H](c2ccccc2)N2[C@@H](c3ccccc3OCCO)[C@]3(C(=O)Nc4ccccc43)[C@@H](C(=O)O)[C@H]12 | 1.32 | -0.73 | -0.0445 | 0.995 | -0.842 | -0.0924 | -0.229 | -0.18 | 0.584 | 1.04
O=C1C2C=CC(C(O)c3ccc(-c4ccccc4)s3)N(Nc3ccccc3)C2C(=O)N1c1ccccc1 (stereo not given) | 1.47 | -0.978 | -0.44 | 1.45 | 0.133 | 0.105 | 0.634 | 1.38 | 0.537 | 1.46
NCCCCCCNC(=O)[C@H]1C[C@H]2C(=O)N[C@@H](Cc3ccccc3)C(=O)N2[C@H]1c1cccc(OCCO)c1 | 0.694 | 0.794 | 0.146 | 2.14 | 0.857 | -0.0718 | 0.356 | 0.0574 | 1.6 | 0.576
[N-]=[N+]=NCc1ccccc1[C@@H]1OC(c2ccc(OCCCO)cc2)=N[C@]1(CCS(=O)(=O)c1ccccc1)C(=O)N1CCCCC1 | 1.48 | -1.87 | 0.334 | 1.79 | 0.415 | 0.0873 | 0.333 | -0.316 | 1.04 | 1.34
CO[C@H]1O[C@H](CO)[C@@H](OC(=O)Nc2ccccc2-c2ccccc2)[C@H](OC(=O)Nc2ccccc2-c2ccccc2)[C@@H]1OC(=O)Nc1ccccc1-c1ccccc1 | 0.538 | -1.77 | 0.292 | 1.74 | 0.459 | -0.0196 | -0.0769 | 0.799 | 0.146 | 0.818
O=C1[C@H]2C=C(I)[C@H](C[C@@H]2OCCCCO)[C@@]12CO2 | -0.417 | -2.55 | -0.244 | -0.754 | -0.749 | -0.128 | 0.133 | 0.109 | 0.452 | -0.132
C=CC1c2cc(O)c(OC)cc2CCN1Cc1cccc(OC(F)(F)F)c1 (stereo not given) | 0.625 | -1.79 | -0.154 | 0.667 | -0.566 | -0.175 | -0.0146 | -0.483 | 0.828 | 0.39
NCCCCCNC(=O)[C@H]1C[C@H]2C(=O)N3CCC[C@H]3C(=O)N2[C@H]1c1ccc(O)cc1 | 1.39 | -0.0865 | 0.84 | 1.99 | 1.13 | 0.212 | 0.264 | 1.19 | 1.07 | 1.1
O=C1O[C@@H](c2ccccc2)[C@@H](c2ccccc2)N2[C@@H](c3ccc(OCCO)cc3)[C@]3(C(=O)Nc4ccc(C#CC5=CCCCC5)cc43)[C@@H](C(=O)N3CCCCCCC3)[C@H]12 | 1.45 | -1.58 | 1.59 | 2.33 | 1.14 | 1.21 | 2.92 | 3.02 | 4.33 | 2.54
O=C1NC(=O)C2C1C=CC(C(O)c1ccc(-c3ccccc3)s1)N2Nc1ccc(Cl)cc1Cl (stereo not given) | 1.29 | 1.7 | -0.114 | 1.65 | 1.03 | 0.1 | 0.213 | -0.358 | 0.712 | 1.06
CCCCN1CC=CC23O[C@@H]4/C=C\CCCOC(=O)C4[C@H]2C(=O)N(CCCCCO)[C@@H]3C1=O (stereo not given in full) | -0.766 | -0.895 | -0.68 | -0.803 | -1.24 | -0.172 | -0.221 | -0.357 | 0.328 | -0.509
CN(C)C(=O)[C@]1(Cc2ccccc2)N=C(c2ccc(OCCCO)cc2)O[C@@H]1c1ccccc1N=[N+]=[N-] | 1.4 | -2.58 | 0.357 | 1.63 | 0.393 | 0.0926 | 0.398 | -0.0332 | 2.01 | 1.37
